TAG inh: inhibitors of triacylglycerol accumulation; H9c2 cells, Nile Red lipid (TAG) fluorescence; cells loaded with 200 µM oleic acid; AID 651582; inhibition, % at 12.5 µM; 230,000 compounds, 0.66% hits;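 active = pattern-corrected inhibition of lipid staining of at least 50% with the nuclear-stain viability signal not falling by more than 50%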
Shn3 3UTR inh: inhibitors of Schnurri-3 3'UTR reporter in osteoblasts; 360,000 compounds, 0.52% hits; inhibition, % at 12.5 µM; Clone20 osteoblast Shn3 3'UTR firefly luciferase, 24 h; AID 588674;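 active = mean inhibition of at least 75% with every replicate also reaching 75%; inconclusive = mean inhibition at least 75% but some replicate below; inactive = mean inhibition below 75%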
697 NFkB inh: inhibitors of the PMA/ionomycin-induced NF-kB reporter in 697 B cells; 697 B-cell NF-kB luciferase reporter, 16 h; inhibition, % at 4 µM; 330,000 compounds, 0.33% hits; AID 435022; in the data active = inhibition above about 35%
Jurkat NFkB inh: lowers PMA/ionomycin-induced NF-kB signal in Jurkat cells; PMA/ionomycin-induced NF-kB luciferase reporter, luminescence; inhibition, % at 4 µM; 330,000 compounds, 0.53% hits; AID 435003; in the data active = inhibition above about 50%
Gli-Sufu antag: antagonists of Gli-Sufu signaling. Sufu-KO-LIGHT fibroblasts, Gli luciferase reporter luminescence. inhibition, % at 5 µM. 340,000 compounds, 0.74% hits. AID 588413;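 active = inhibition above about 55%, limit read from the data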
aSyn 5UTR inh: 5' untranslated region of α-synuclein, MLPCN primary screen; inhibition, % (tested at 7.5 µM); alpha-synuclein 5'UTR reporter, inhibitor activity; 300,000 compounds, 0.82% hits; in the data active = inhibition above about 60%; inconclusive = no clear call, values can overlap the other calls;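 note: H4 neuroglioblastoma cells stably carrying SNCA 5'UTR luciferase fusion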
Gli antag conf: confirmation of Gli-SUFU pathway antagonists. shares compounds with Gli-Sufu antag. Sufu-KO-LIGHT cells, Gli luciferase reporter, luminescence. inhibition, % at 5 µM. 2,500 compounds, 40% hits. AID 602428;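 active = mean inhibition at 5 µM reaching about 45%, limit read from the data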
Gli cytotox: cytotoxic in Gli-SUFU antagonist counter-screen | shares compounds with Gli-Sufu antag | Sufu-KO-LIGHT cells cytotoxicity, ATP luminescence | 2,500 compounds, 32% hits | cytotoxicity, % at 5 µM | AID 651994;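 active = mean cytotoxicity at 5 µM above about 25%, limit read from the data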;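 note: cells exposed to compound overnight for roughly 16 to 18 hours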
Wnt3a cs: Wnt3a reporter inhibition counter-screen. shares compounds with Gli-Sufu antag. Wnt-LIGHT cells, Wnt3a-driven luciferase reporter, luminescence. inhibition, % at 6.25 µM. 2,500 compounds, 20% hits. AID 651995;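 active = mean inhibition above about 25%, limit read from the data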
Numbers stand for hits; i = inactive; ? = inconclusive; nt = no result shown. Most compounds without a hit are left out; they make up all but 2.3% or so of the library.

SMILES | TAG inh | Shn3 3UTR inh | 697 NFkB inh | Jurkat NFkB inh | Gli-Sufu antag | aSyn 5UTR inh | Gli antag conf | Gli cytotox | Wnt3a cs
O=C(NCCN1CCN(S(=O)(=O)c2ccc(F)cc2)CC1)C(=O)NCc1ccccc1 | nt | i | i | i | i | i | nt | nt | nt
Cc1cc(C)c(C#N)c(SCC2COc3ccccc3O2)n1 (stereo not drawn) | nt | i | i | i | i | i | nt | nt | nt
CCOC(=O)c1c(NC(=O)CSc2nnnn2C)sc(C)c1C | i | i | i | i | i | i | nt | nt | nt
COC(=O)Cc1[nH]n(-c2nc3ccccc3s2)c(=O)c1C(C)=Nc1ccc(C)cc1 | i | i | i | i | 90.2 | 97.5 | 93.6 | i | 106.2
CC[C@]12c3[nH]c4ccc(Cl)cc4c3CCN1C(=O)[C@@H](CC(=O)NCc1ccc(OC)c(OC)c1)C[C@@H]2C(=O)N1CCN(C(=O)C2CC2)CC1 | i | i | i | nt | i | nt | nt | nt | nt
CCOC(=O)N1CCN(C(=O)c2cc(COc3ccc4ncccc4c3)on2)CC1 | i | ? | i | i | 67 | i | 51 | i | i
CCCCn1c(N)c(N(CC(C)C)C(=O)c2ccc(-c3ccc([N+](=O)[O-])cc3)o2)c(=O)[nH]c1=O | i | i | i | i | i | i | nt | nt | nt
CC(C)C[C@@H](CNCC(=O)[C@H](Cc1c[nH]c2ccccc12)NC(=O)c1[nH]cnc1C(=O)N[C@@H](C)CN)NC(=O)c1nc[nH]c1C(=O)N[C@@H](Cc1ccccc1)C(=O)O | i | i | nt | nt | i | nt | nt | nt | nt
Cc1cc(Nc2cccc(Cl)c2)nc(NCc2ccccc2)n1 | i | 87 | i | i | 74 | i | 52 | 32 | i
O=C(Cc1c(F)cccc1Cl)OCC(=O)c1ccc[nH]1 | i | i | i | i | 56.3 | nt | i | i | i
CCOc1cccc(-c2c(C(=O)N/N=C/c3ccc(C)o3)nnn2-c2nonc2N)c1 | nt | i | i | i | i | i | nt | nt | nt
O=C(Cn1nnc(-c2ccccc2)n1)N/N=C/c1cccc([N+](=O)[O-])c1 | nt | i | i | i | i | i | i | i | i
COc1c(Cl)ccc(Cl)c1C(=O)NCc1ccco1 | i | i | i | i | i | i | i | i | i
O=C(NC(C(=O)c1ccccc1)n1cnccc1=O)c1ccccc1 (stereo not drawn) | i | i | i | i | i | i | nt | nt | nt
CN(CCOc1ccc(Cl)cc1)C(=O)c1cccc(S(=O)(=O)N2CCN(c3ccccc3)CC2)c1 | i | i | nt | nt | i | nt | 57.5 | 34.1 | i
COc1cc(/C=C2/NC(=O)N(c3cccc(Cl)c3)C2=O)ccc1O | nt | i | i | i | 75 | i | 80 | i | 46
CCCC(=O)N1c2ccccc2C(N(C(C)=O)c2ccccc2)CC1C (stereo not drawn) | i | i | i | i | i | i | nt | nt | nt
CC(C)C[C@H]1CN=C(N(C)C)N1CCCCc1ccccc1 | i | i | i | i | 61 | nt | 62 | i | i
CCOC(=O)c1ccc(NC(=O)c2ccc[n+]([O-])c2)cc1 | nt | i | i | i | 58 | i | i | i | i
COc1cccc2sc(=NC(=O)CS(=O)(=O)c3ccc(Cl)cc3)n(C)c12 | i | 88 | i | i | 73 | i | 79 | 29 | 40
CCN(CC(=O)NCc1ccc(Cl)cc1)C(=O)CSc1cccc(C(F)(F)F)c1 | i | i | i | i | i | i | nt | nt | nt
CCOc1ccc(OCc2ccc(C(=O)N/N=C(\C)c3ccccn3)cc2)cc1 | i | 92 | nt | nt | 83 | 64 | 91 | 42 | 72
Cc1ccc(Cl)cc1N1CCN(C(=O)CSc2nnc3n2C(C)(C)Cc2ccccc2-3)CC1 | i | i | i | i | 60.6 | i | 60.2 | i | i
CCOC(=O)Nc1ccc2c(COC(=O)c3ccccc3O)cc(=O)oc2c1 | nt | i | i | i | i | i | nt | nt | nt
Cc1ccc([N+](=O)[O-])cc1N=Nc1c(-c2ccc([N+](=O)[O-])cc2)[nH]n(C(N)=S)c1=O | i | i | nt | nt | 58.3 | i | 60.2 | i | 47.4
Cc1cccnc1CN1CCN(C(=O)c2cc(COc3ccc4ncccc4c3)on2)CC1 | i | 88 | i | i | 62 | i | 66 | 27 | 27
CCOC(=O)C1(CCOc2ccccc2)CCN(Cc2ccc(OC)c(COC)c2)CC1 | i | 88.5 | i | i | 56.9 | i | i | i | i
O=C(Cn1c(=O)oc2ccccc21)Nc1ccc(S(=O)(=O)N2CCCCC2)cc1 | i | i | i | i | i | i | i | i | i
COc1ccc(C(=O)NCC(=O)OCn2nnc3ccccc3c2=O)cc1OC | nt | nt | i | i | nt | i | nt | nt | nt
